# Source: PubChem BioAssay (National Center for Advancing Translational Sciences (NCATS))
# TRPML1 inh – blocks the human TRPML1 channel | TRPML1-inducible cells, Ca2+ dye fluorescence, FDSS; stronger effect = lower value; inhibition of EC80 agonist-evoked calcium signal | Q9GZU1 | AID 624415 | actives 0.02% (n = 390,000) | activity change, negative = inhibition, % (no concentration beside the values); in the data active means activity change below about -50%; inconclusive means between about -30% and that limit;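 further: stimulus is agonist 54-4 at its EC80 concentration; on the % scale 0 is the no-effect control and ±100 the full control effect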
# Target sequence (Q9GZU1 whole entry, looked up): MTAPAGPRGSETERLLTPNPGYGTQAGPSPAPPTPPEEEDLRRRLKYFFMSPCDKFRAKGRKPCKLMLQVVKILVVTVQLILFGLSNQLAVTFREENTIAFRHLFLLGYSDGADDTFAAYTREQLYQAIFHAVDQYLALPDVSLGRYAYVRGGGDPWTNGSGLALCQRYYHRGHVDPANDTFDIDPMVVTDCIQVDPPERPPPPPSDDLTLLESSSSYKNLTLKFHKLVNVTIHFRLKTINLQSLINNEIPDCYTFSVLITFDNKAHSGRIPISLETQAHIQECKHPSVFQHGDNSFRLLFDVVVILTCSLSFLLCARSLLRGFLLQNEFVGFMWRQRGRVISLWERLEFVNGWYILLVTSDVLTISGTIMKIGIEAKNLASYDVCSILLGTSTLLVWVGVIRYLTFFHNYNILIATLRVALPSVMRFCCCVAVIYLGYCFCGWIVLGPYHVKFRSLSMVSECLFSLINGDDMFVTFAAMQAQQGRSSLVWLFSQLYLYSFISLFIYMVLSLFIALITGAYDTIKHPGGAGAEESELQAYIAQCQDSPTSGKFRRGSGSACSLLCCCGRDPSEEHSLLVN
#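 Tet-induced TRPML1-DL cells loaded with Ca8 no-wash calcium dye were read kinetically on FDSS. Compound addition was followed by EC80 agonist 54-4 (4 uM final); inhibition was read over 110 s.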
# Glioma ERSR ind – ER stress response induction in glioma | U87-MG GRP78 promoter luciferase reporter, 16 h | Potency, µM, inactives show top-dose activation, most hits filed as activators | actives 0.02% (n = 420,000); further: potency means the concentration at half of the fitted maximal effect; series mostly up to about 76 µM; % of control where 0% means no effect; nearly all actives have a fitted effect of over 35% in size
#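 Stably transfected U87-MG glioma cells carrying a GRP78-based luciferase sensor; 16 h compound incubation. Luminescence end-point read 10 min after Bright-Glo addition at room temperature.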
# ALOX12 inh – ALOX12 (human) lipoxygenase inhibition; P18054; purified 12hLO, xylenol orange hydroperoxide absorbance; Potency, µM (highest dose often 108 µM), without a hit: at the top dose activity change, negative = inhibition, usual class: inhibitors; actives 1.1% (n = 580,000); AID 1671190; further: potency means the concentration at half of the fitted maximal effect; on the % scale 0 is the no-effect control and ±100 the full control effect
#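 Purified human 12hLO (150 nM final) in 25 mM Hepes, 0.01% Triton X-100, pH 7.0 was preincubated 15 min at room temperature with compound. Then 40 uM arachidonic acid was added, 30 min. Hydroperoxide was read by Fe-XO absorbance ratio 573/405 nm.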
# TRPML1 agonist – agonists of human TRPML1 channel. Q9GZU1. TRPML1-expressing cells, Ca2+ dye fluorescence, FDSS. activation, % (concentration not given with the values). actives 0.12% (n = 410,000); in the data active means activation above about 50%; inconclusive means mostly about 30% to 49%; further: 0% is about no effect
#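 Tetracycline-induced TRPML1-DL cells are seeded and incubated overnight before loading with a no-wash Ca2+ dye and quencher. Agonist activity is taken from the 110 s fluorescence read following compound pin-transfer on an FDSS, before EC80 54-4 challenge.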
# Vif-A3G inh – inhibitors of Vif-APOBEC3G interaction | HeLa A3G-eYFP + Vif (tagged APOBEC3G with the HIV-1 protein that degrades it), YFP fluorescence, overnight | Q9HC16 | Potency, µM (top dose mostly 46.1 µM), for inactives: at the highest dose activity, negative = active, usual class: inhibitors | actives 0.076% (n = 410,000); further: potency means the concentration at half of the fitted maximal effect; on the % scale 0 is the no-effect control and ±100 the full control effect; nearly all actives have a fitted effect of over 60% in size
#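 Read-out is eYFP fluorescence (Ex 488/Em 500-530) from Vif-expressing HeLa A3G-eYFP cells; more signal means A3G escaped Vif-mediated degradation. Cells plated overnight, compound pinned in, incubated overnight at 37 deg C.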
# Vif-APOBEC3F blk – Vif-A3F binding inhibition; Potency, µM (titrated, usually from 46.1 µM), for inactives: at the highest dose activity, negative = active; actives 0.2% (n = 390,000); HeLa A3F-eYFP + Vif (tagged APOBEC3F with the HIV-1 protein that degrades it), YFP fluorescence increase; further: potency means the concentration at half of the fitted maximal effect; % of control where 0% means no effect; nearly all actives have a fitted effect of over 65% in size
#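 Fluorescence increase (Ex 488/Em 500-530) after overnight compound treatment at 37 deg C flags inhibition of Vif-driven A3F-eYFP loss in stable HeLa A3F-eYFP/Vif cells seeded overnight beforehand.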
# * = called active by the depositor; ? = inconclusive; . = no result shown; ! = not confirmed by another sample; [ ] = another dose, or the depositor's remark. Rows were chosen to be rich in hits. Some 1.3% of all compounds tested hit in one or more screens of this group. Unless noted, the call rests on the fitted dose curve; in most records, active means well fitted curve in the direction sought with a large enough effect; inconclusive means small, poorly fitted or top-dose-only effect, or another doubt; inactive means no such curve, though single readings can be large; an effect the other way counts as inactive or inconclusive.
SMILES,TRPML1 inh,Glioma ERSR ind,ALOX12 inh,TRPML1 agonist,Vif-A3G inh,Vif-APOBEC3F blk
CN(Cc1ccccc1)S(=O)(=O)c1ccc(NC(=S)NC(=O)C2CCCCC2)cc1,-18.6,-4.0%,17.8µM*,-0.2,-16.1%,6.7%
CN(C)CCCN(C(=O)c1ccc2c(c1)OCCO2)c1nc2ccc(Cl)cc2s1,.,.,44.7µM*,.,.,.
C[C@@H](CC(=O)O)[C@@H](N)C(=O)O,.,-2.8%,20µM*!,.,.,.
COCCn1cnc2c1c(=O)n(Cc1cccc3ccccc13)c(=O)n2Cc1ccccc1,.,.,-10.1%,.,.,.
C/C(=N\Nc1ccc([N+](=O)[O-])cc1)c1ccc(N)cc1,-10.6,0.3%,?,1.2,-17.0%,-0.4%
O=C(CN1C(=O)CSc2ncccc21)Nc1cccc(Cl)c1,-0.1,4.5%,16.5%,-0.6,?,10µM*
Cc1cccc(NC(=O)CSc2nc3cc([N+](=O)[O-])ccc3o2)c1,.,.,31.6µM*,.,.,.
Cc1ccc(NC(NC(=O)C(C)(C)C)C(Cl)(Cl)Cl)cc1 (stereo not drawn),.,.,24.4%,.,.,.
CN(Cc1c(O)ccc2c1oc(=O)c1ccccc12)C1CCCCC1,-10.0,-2.1%,0.891µM*,3.6,6.4%,-16.0%
CCCc1c(CC)c(=N)c2ccccc2n1C,-4.0,-3.9%,5.01µM*,-0.3,0.6%,0.7%
CC(=O)Nc1ccc(S(=O)(=O)Nc2cc(C)cn(Cc3ccccc3)c2=O)cc1,-7.9,-4.0%,.,0.4,-13.6%,22.4µM*
Cc1ccc(NC(=O)NCc2ccc3c(c2)OCO3)c(C)c1,-14.9,1.5%,-7.0%,-0.5,-0.7%,2.3%
Cc1cc(C)n(-c2ncnc3sc(C)c(-c4ccc(F)cc4)c23)n1,.,.,-4.3%,.,.,.
C/C(=N/Nc1ccc(Cl)cc1)c1ccc(Br)s1,.,.,11.2µM*,.,.,.
CCCOc1ccc(Cc2nn3c(=O)/c(=C/c4ccco4)sc3nc2=O)cc1,0.1,-3.8%,?,50.4*,1.4%,-3.3%
Cc1ccc(C)c(-c2cc(C(=O)O)c3cc(C)ccc3n2)c1,.,.,-5.6%,.,.,.
NS(=O)(=O)c1ccc(NC(=S)Nc2ccc(S(=O)(=O)N3CCCC3)cc2)cc1,7.0,-2.2%,4.6%,-0.4,3.2%,16.2%
Cc1ccc2nccc(/C=C/c3ccc(N(C)C)cc3)c2c1,.,-4.0%,.,22.3,3.55µM*,.
CC(=O)c1cccc(NC(=O)Cc2nn(C)c(=O)c3ccccc23)c1,.,.,-21.0%,.,.,.
O=C(Cc1cccs1)N(Cc1ccco1)C1CC1,.,.,14.1µM*,.,.,.
COc1cc(/C=C/C(=O)O)c(Br)cc1OCCc1ccccc1,.,.,-31.0%,.,.,.
CC(C)(C)CC(=O)N1CCN2C(=O)c3cc(-c4ccccc4)ccc3NC(=O)[C@H]2C1,.,.,5.7%[176 µM],.,.,.
CC(C(=O)Nc1ccc(F)cc1Cl)N1CCN(c2ccc(O)cc2)CC1 (stereo not drawn),.,.,39.8µM*,.,.,.
CC(=O)c1ccc(C(=O)N(C)C(c2ccccc2)c2ccccc2)s1,.,.,-3.9%,.,.,.
CCN(CC)C(=S)Nc1ccccc1Cl,.,.,-15.5%,.,.,.
SMILES,TRPML1 inh,Glioma ERSR ind,ALOX12 inh,TRPML1 agonist,Vif-A3G inh,Vif-APOBEC3F blk
O=C(COc1ccccc1)Nc1ccc(-c2nnc3n2CCCC3)cc1,.,.,28.2µM*,.,.,.
O=C(/C=C/c1ccc(O)c(O)c1)c1ccc(S(=O)(=O)N2CCCCCC2)cc1,-13.0,?,22.4µM*,1.4,-20.0%,-0.7%
OCCN=c1cc(-c2ccccc2)oc2ccc(Cl)cc12,34.1,-7.0%,.,-0.3,1.9%,.
CCN(CC)C(=S)SCC(=O)NC(Cc1ccccc1)C(C)=O (stereo not drawn),.,.,4.0%,.,.,.
O=C(CSc1nc2cc(Cl)ccc2o1)Nc1ccc(N2CCOCC2)cc1,1.3,0.5%,-18.0%,-0.1,-5.4%,1.2%
N#C/C(=C\c1ccc(OC(F)F)cc1)C(=O)N1CCCCC1,23.5,13.6%,6.8%,0.1,0.1%,5.4%
CCC(=O)NC(=S)Nc1ccc(NC(=S)NC(=O)c2ccccc2)cc1,31.3,-1.3%,?,1.3,-5.7%,-15.7%
CCc1ccc(NC(=O)N2CCCC(c3noc(COc4ccccc4)n3)C2)cc1 (stereo not drawn),.,.,20.6%,.,.,.
COc1ccc(C(=O)N2CCC3(CC2)C(=NC2CCCCC2)NC(=O)N3c2cccc(OC)c2)cc1,.,.,3.9%[6.33 µM],.,.,.
CCOc1ccc(-n2nnc(C(=O)Nc3ccccc3CC)c2N)cc1,.,.,15.4%,.,.,.
Cc1ccc(NC(=S)NNc2ncc(C(F)(F)F)cc2Cl)cc1,-10.5,-12.4%,-9.8%,-0.8,-4.6%,0.5%
CC(=O)Nc1ccc(C=NNc2ccc([N+](=O)[O-])cc2S(=O)(=O)Nc2ccccc2C(=O)O)cc1,-7.3,1.0%,?,1.9,0.8%,3.4%
COc1ccc(OC)c(NC(=O)CSc2nnc(CN3CCCCC3)n2-c2ccc(F)cc2)c1,.,.,14.5%,.,.,.
CCOC(=O)c1[nH]c(C)c(C(=O)OCC#N)c1C,.,.,-2.7%,.,.,.
COC(=O)CC(NC(=S)NC(=O)c1ccccc1)c1ccc(Br)cc1 (stereo not drawn),2.2,-2.4%,7.94µM*,2.1,-4.7%,-4.5%
CN(C)c1ncnc2ccc(-c3cccc(NS(C)(=O)=O)c3)cc12,.,-1.8%,-10.5%,.,.,.
N#Cc1cc2c([nH]c1=S)CCCC2,-0.5,-2.2%,14.1µM*,0.1,2.1%,1.4%
Clc1ccc(N/N=C/c2cccc3ccccc23)cc1Cl,.,.,5.01µM*,.,.,.
CCOC(=O)C1=C(C)N(CC)C(=S)NC1c1ccc(Cl)cc1 (stereo not drawn),5.8,-2.9%,?,4.9,-2.8%,?
Cc1sc(/N=C/c2ccc(C(C)(C)C)cc2)c(C#N)c1C,.,.,-20.6%,.,.,.
CC(C(=O)NCc1ccco1)n1cnc2c1c(=O)n(C)c(=O)n2C (stereo not drawn),.,.,-5.0%,.,.,.
Cc1cnc(C(=O)OCc2ccccc2Cl)cn1,.,.,-32.8%,.,.,.
CCOc1ccc(S(=O)(=O)N(C(=O)c2ccco2)c2cc3sc(=O)oc3c3ccccc23)cc1,7.8,-2.0%,31.6µM*,-0.7,-5.3%,-8.9%
O=C(C1=C(O)C(=O)N(CC2CCCO2)C1c1cccnc1)c1ccco1 (stereo not drawn),-5.2,-1.8%,?,-0.4,-1.6%,-9.1%
CCOC(=O)c1cc(S(=O)(=O)Nc2ccc3c(c2)OCCO3)[nH]n1,.,.,11.2µM*,.,.,.
COc1cc(C(C)=O)ccc1Oc1cccc(Cl)c1C#N,.,.,-12.1%,.,.,.
C=CCn1cc(CN(Cc2ccco2)Cc2cccs2)c(C)n1,.,.,12.6µM*,.,.,.
CC(=NNc1ccccc1)C(C)=NNc1ccccc1,-11.6,-3.6%,39.8µM*,0.9,2.7%,-6.0%
